# Measurements taken from publication PMC11062922 (Nature Chemical Biology, 2023).
# Where two headings read alike, the source gives them in different places.
# Assays:
# Design in all cases: species or system human, MV4-11 + K-562 + COLO205 + SK-N-BE2 + OVCAR-8
# [1] = system: ADRBK1; conditions: read-out: apparent Kd, n = 1
# [2] = system: AKT1; conditions: read-out: apparent Kd; compound concentrations: 100 nM and 1000 nM (sheet 'Samples'), CATDS: 4.3697981842120898E-2; n = 1
# [3] = system: AKT2; conditions: read-out: apparent Kd, n = 1
# [4] = system: CAMK4; conditions: read-out: apparent Kd; compound concentrations: 100 nM and 1000 nM (sheet 'Samples'), CATDS: 3.6966464107036197E-2; n = 1
# [5] = system: CSNK1A1; conditions: read-out: apparent Kd; compound concentrations: 100 nM and 1000 nM (sheet 'Samples'), CATDS: 3.77728763052241E-2; n = 1
# [6] = system: EPHA7; conditions: read-out: apparent Kd; compound concentrations: 100 nM and 1000 nM (sheet 'Samples'), CATDS: 3.8645316072732999E-2; n = 1
# [7] = system: ILK; conditions: read-out: apparent Kd; compound concentrations: 100 nM and 1000 nM (sheet 'Samples'), CATDS: 0.14244785973502599; n = 1
# [8] = system: MAP2K1; conditions: read-out: apparent Kd; compound concentrations: 100 nM and 1000 nM (sheet 'Samples'), CATDS: 0.14670729977766001; n = 1
# [9] = system: MAP2K2; conditions: read-out: apparent Kd; compound concentrations: 100 nM and 1000 nM (sheet 'Samples'), CATDS: 4.5160118472274198E-2; n = 1
# [10] = system: MAP2K4; conditions: read-out: apparent Kd; compound concentrations: 100 nM and 1000 nM (sheet 'Samples'), CATDS: 0.186744219541462; n = 1
# [11] = system: MCM5; conditions: read-out: apparent Kd; compound concentrations: 100 nM and 1000 nM (sheet 'Samples'), CATDS: 3.88707631057994E-2; n = 1
# [12] = system: MYLK3; conditions: read-out: apparent Kd; compound concentrations: 100 nM and 1000 nM (sheet 'Samples'), CATDS: 3.9755051907905598E-2; n = 1
# [13] = system: NNT; conditions: read-out: apparent Kd; compound concentrations: 100 nM and 1000 nM (sheet 'Samples'), CATDS: 5.0059398656859502E-2; n = 1
# [14] = system: NQO1; conditions: read-out: apparent Kd; compound concentrations: 100 nM and 1000 nM (sheet 'Samples'), CATDS: 4.7880082762824801E-2; n = 1
# [15] = system: PRKCI; conditions: read-out: apparent Kd; compound concentrations: 100 nM and 1000 nM (sheet 'Samples'), CATDS: 3.7397105483333901E-2; n = 1
# [16] = system: PYGL; conditions: read-out: apparent Kd; compound concentrations: 100 nM and 1000 nM (sheet 'Samples'), CATDS: 3.7417156320033999E-2; n = 1
# [17] = system: RIOK2; conditions: read-out: apparent Kd, n = 1
# [18] = system: STK11; conditions: read-out: apparent Kd; compound concentrations: 100 nM and 1000 nM (sheet 'Samples'), CATDS: 4.1841672980442002E-2; n = 1
# [19] = system: STK26; conditions: read-out: apparent Kd; compound concentrations: 100 nM and 1000 nM (sheet 'Samples'), CATDS: 3.6848584126752397E-2; n = 1
# [20] = system: TP53RK; conditions: read-out: apparent Kd; compound concentrations: 100 nM and 1000 nM (sheet 'Samples'), CATDS: 4.1477973818590801E-2; n = 1
# [21] = system: VDAC3; conditions: read-out: apparent Kd; compound concentrations: 100 nM and 1000 nM (sheet 'Samples'), CATDS: 3.7908226064931903E-2; n = 1
# [22] = system: AURKB; conditions: read-out: apparent Kd; compound concentrations: 100 nM and 1000 nM (sheet 'Samples'), CATDS: 4.53976270719329E-2; n = 1
# [23] = system: CDC42BPA; conditions: read-out: apparent Kd; compound concentrations: 100 nM and 1000 nM (sheet 'Samples'), CATDS: 4.6703340399090902E-2; n = 1
# [24] = system: CDC42BPB; conditions: read-out: apparent Kd; compound concentrations: 100 nM and 1000 nM (sheet 'Samples'), CATDS: 8.1718607262500007E-2; n = 1
# [25] = system: CDC42BPG; conditions: read-out: apparent Kd; compound concentrations: 100 nM and 1000 nM (sheet 'Samples'), CATDS: 0.122976821527932; n = 1
# [26] = system: MELK; conditions: read-out: apparent Kd; compound concentrations: 100 nM and 1000 nM (sheet 'Samples'), CATDS: 4.0337872556692203E-2; n = 1
# [27] = system: PKN1; conditions: read-out: apparent Kd; compound concentrations: 100 nM and 1000 nM (sheet 'Samples'), CATDS: 5.5828153237378199E-2; n = 1
# [28] = system: PRKACA; conditions: read-out: apparent Kd; compound concentrations: 100 nM and 1000 nM (sheet 'Samples'), CATDS: 0.15364930572584601; n = 1
# [29] = system: PRKACB; conditions: read-out: apparent Kd; compound concentrations: 100 nM and 1000 nM (sheet 'Samples'), CATDS: 8.6308392593060404E-2; n = 1
# [30] = system: PRKG1; conditions: read-out: apparent Kd; compound concentrations: 100 nM and 1000 nM (sheet 'Samples'), CATDS: 0.45709294819491503; n = 1
# [31] = system: PRKX;PRKY; conditions: read-out: apparent Kd; compound concentrations: 100 nM and 1000 nM (sheet 'Samples'), CATDS: 6.11631694313804E-2; n = 1
# [32] = system: ROCK1; conditions: read-out: apparent Kd; compound concentrations: 100 nM and 1000 nM (sheet 'Samples'), CATDS: 0.130780563846252; n = 1
# [33] = system: ROCK2; conditions: read-out: apparent Kd; compound concentrations: 100 nM and 1000 nM (sheet 'Samples'), CATDS: 0.120469396164387; n = 1
# [34] = system: RPS6KA5; conditions: read-out: apparent Kd; compound concentrations: 100 nM and 1000 nM (sheet 'Samples'), CATDS: 4.3322192000587102E-2; n = 1
# [35] = system: RPS6KB1; conditions: read-out: apparent Kd; compound concentrations: 100 nM and 1000 nM (sheet 'Samples'), CATDS: 4.8981649950923703E-2; n = 1
# [36] = system: MAP2K5; conditions: read-out: apparent Kd; compound concentrations:100 nM and 1000 nM (sheet 'Samples'); n = 1
# [37] = system: RIPK3; conditions: read-out: apparent Kd; compound concentrations:100 nM and 1000 nM (sheet 'Samples'); n = 1
# [38] = system: CDK6; conditions: read-out: apparent Kd; compound concentrations: 100 nM and 1000 nM (sheet 'Samples'), CATDS: 8.6240814727830004E-2; n = 1
# [39] = system: CSNK1D; conditions: read-out: apparent Kd; compound concentrations: 100 nM and 1000 nM (sheet 'Samples'), CATDS: 0.10143186295273; n = 1
# [40] = system: CSNK1E; conditions: read-out: apparent Kd; compound concentrations: 100 nM and 1000 nM (sheet 'Samples'), CATDS: 9.8095690794025595E-2; n = 1
# [41] = system: MAPK14; conditions: read-out: apparent Kd; compound concentrations: 100 nM and 1000 nM (sheet 'Samples'), CATDS: 0.129413599974984; n = 1
# [42] = system: PKN3; conditions: read-out: apparent Kd; compound concentrations: 100 nM and 1000 nM (sheet 'Samples'), CATDS: 0.541648596841942; n = 1
# [43] = system: RIPK2; conditions: read-out: apparent Kd; compound concentrations: 100 nM and 1000 nM (sheet 'Samples'), CATDS: 0.18182932832718701; n = 1
# [44] = system: TESK2; conditions: read-out: apparent Kd; compound concentrations: 100 nM and 1000 nM (sheet 'Samples'), CATDS: 8.5548681543300906E-2; n = 1
# [45] = system: TNIK; conditions: read-out: apparent Kd; compound concentrations: 100 nM and 1000 nM (sheet 'Samples'), CATDS: 8.6694751539446793E-2; n = 1
# [46] = compound concentrations:100 nM and 1000 nM (sheet 'Samples')
structure (smiles),measurement,setting,value
COc1cc2ncn(-c3cc(OCc4ccccc4C(F)(F)F)c(C(C)=O)s3)c2cc1OC [GSK1030059A],potency estimated from few doses,"[1]; compound concentrations: 100 nM and 1000 nM (sheet 'Samples'), CATDS: 0.14381840818805",132 nM
same,potency estimated from few doses,[2],1300 nM
same,potency estimated from few doses,"[3]; compound concentrations: 100 nM and 1000 nM (sheet 'Samples'), CATDS: 4.5438239597783502E-2",1180 nM
same,potency estimated from few doses,[4],2080 nM
same,potency estimated from few doses,[5],1950 nM
same,potency estimated from few doses,[6],1820 nM
same,potency estimated from few doses,[7],134 nM
same,potency estimated from few doses,[8],128 nM
same,potency estimated from few doses,[9],1190 nM
same,potency estimated from few doses,[10],89.5 nM
same,potency estimated from few doses,[11],1790 nM
same,potency estimated from few doses,[12],1670 nM
same,potency estimated from few doses,[13],933 nM
same,potency estimated from few doses,[14],1040 nM
same,potency estimated from few doses,[15],2010 nM
same,potency estimated from few doses,[16],2000 nM
same,potency estimated from few doses,"[17]; compound concentrations: 100 nM and 1000 nM (sheet 'Samples'), CATDS: 4.6117723123063198E-2",1130 nM
same,potency estimated from few doses,[18],1450 nM
same,potency estimated from few doses,[19],2100 nM
same,potency estimated from few doses,[20],1490 nM
same,potency estimated from few doses,[21],1930 nM
CCNCC(Cc1ccccc1)NC(=O)c1cc(Br)c(-c2ccnc3[nH]ccc23)s1.CCNCC(Cc1ccccc1)NC(=O)c1cc(Br)c(-c2ccnc3[nH]ccc23)s1.Cl.Cl (centres unmarked) [GSK1383280A],potency estimated from few doses,"[1]; compound concentrations: 100 nM and 1000 nM (sheet 'Samples'), CATDS: 4.4620595418211097E-2",971 nM
same,potency estimated from few doses,[22],888 nM
same,potency estimated from few doses,[23],771 nM
same,potency estimated from few doses,[24],103 nM
same,potency estimated from few doses,[25],38.1 nM
same,potency estimated from few doses,[26],1780 nM
same,potency estimated from few doses,[27],359 nM
same,potency estimated from few doses,[28],24.4 nM
same,potency estimated from few doses,[29],88.6 nM
same,potency estimated from few doses,[30],4.21 nM
same,potency estimated from few doses,[31],256 nM
same,potency estimated from few doses,[32],33.5 nM
same,potency estimated from few doses,[33],39.8 nM
same,potency estimated from few doses,[34],1140 nM
same,potency estimated from few doses,[35],617 nM
O=C(O)C(F)(F)F.O=C(O[C@H]1CN[C@H](C#Cc2cc3ncnc(Nc4ccc(Cc5ccccc5)cc4)c3s2)C1)N1CCOCC1 [GSK238583A],potency estimated from few doses,[1]; [46],1670 nM
same,potency estimated from few doses,[3]; [46],1770 nM
same,potency estimated from few doses,[36],646 nM
same,potency estimated from few doses,[17]; [46],2420 nM
same,potency estimated from few doses,[37],2260 nM
CCc1nc(-c2cccc(C)c2)c(-c2ccncc2)s1 [TPKI-106],potency estimated from few doses,"[1]; compound concentrations: 100 nM and 1000 nM (sheet 'Samples'), CATDS: 9.0460214145081597E-2",1680 nM
same,potency estimated from few doses,[38],1950 nM
same,potency estimated from few doses,[39],1230 nM
same,potency estimated from few doses,[40],1340 nM
same,potency estimated from few doses,[41],691 nM
same,potency estimated from few doses,[42],57.5 nM
same,potency estimated from few doses,[43],349 nM
same,potency estimated from few doses,[44],2000 nM
same,potency estimated from few doses,[45],1910 nM
